mHTT-CaM PPI inh: mutant huntingtin-calmodulin interaction inhibitors – biochemical, AlphaScreen, primary screen | P42858 | AlphaScreen His-mHTT/GST-CaM binding, luminescence | inhibition, % at 15 µM | hit rate 3.6% among 190,000 | AID 1671202, 2021
Pf apPOL inh: Pf-apPOL inhibitors, biochemical, fluorescence; AID 1794808, 2022; Recombinant Pf-apPOL, molecular beacon fluorescence, 1.5 h; hit rate 0.25% among 210,000; Plasmodium falciparum apicoplast DNA polymerase (apPOL); inhibition, % at 10 µM
Hits are given with their value; i = inactive; nt = no result shown. Only some compounds are listed: those with a hit (about 3.6% of all), similar ones and a draw of the others. Cut-off read from the data, not from the text of the source: active = inhibition above about 50%; inactive = the rest.

SMILES | mHTT-CaM PPI inh | Pf apPOL inh
CCC1CN(C(=O)Nc2ccc(OC)cc2)c2ccccc2O1 (configuration not stated) | i | i
COc1ccc(N2CCN(CC(O)COC3CCC(C(C)(C)C)CC3)CC2)cc1 (configuration not stated) | i | i
Clc1ccc(CN2CCc3nc(N4CCN(c5ncccn5)CC4)ncc3C2)cc1 | 100 | i
Cc1cc(O)c2c(c1)OC(=Cc1cccs1)C2=O | 59 | i
O=C(Nc1nccs1)c1cc(-c2ccncc2)nc2ccccc12 | i | i
COc1ccc(CNS(=O)(=O)CC2NCc3ccc(C)cc32)cc1 (configuration not stated) | i | i
Nc1ccc(Nc2ccc(N)cc2S(=O)(=O)O)cc1 | 97 | nt
Brc1ccc(CSc2ncn[nH]2)cc1 | i | i
COc1ccc(CNC(=O)N2CCc3cn(C)c4cccc(c34)C2)cc1 | i | i
COc1cccc(OC)c1OCCNCC1COc2ccccc2O1 (configuration not stated) | nt | i
CC1CC(OCC(O)CN2CCC(CN3C(=O)c4cccc5cccc(c45)C3=O)CC2)CC(C)(C)C1 (configuration not stated) | i | 77
CCCN1C(=O)Cc2cc(C(=O)N3CCN(c4cccc(C)c4)CC3)ccc21 | i | i
Cc1ccc(Nc2c(C(=O)NCc3ccc(F)cc3)cnc3c2c(C)nn3C)cc1 | 94 | i
CN(C)c1ccc(CN2CCN(c3ncccn3)CC2)cc1 | i | i
O=C1Nc2ccccc2CCC1NCc1ccccn1 (configuration not stated) | 71.4 | i
CCOc1ccc(NC(=O)c2c(NCc3ccccn3)sc3c2CCC3)cc1 | 59.0 | i
O=C(C1CC1)N1CC(C(=O)N2CCCC2)C(c2ccc(F)cc2)C1 (configuration not stated) | i | i
CCN(CC)CCNS(=O)(=O)c1cc(Br)cc2c1N(C(C)=O)C(C)C2 (configuration not stated) | i | i
COc1cc(C(=O)Nc2cc(C)cc(C)c2)cc(OC)c1OC | i | i
CC(C)(C)c1ccc(/C=C2\C(=O)Nc3ccc(Br)cc32)cc1 | 90 | i
COc1ccc(C2CC(c3ccc(C)cc3C)=NN2C(=O)CN2CCOCC2)cc1 (configuration not stated) | 63 | i
Cc1cccc(-c2csc3c(=O)n(C)cnc23)c1 | i | i
CC(C)(C)C(=O)C=C1Nc2ccccc2SC1(O)CC(=O)C(C)(C)C (configuration not stated) | 51 | nt
COc1ccc(-c2c(C#N)c(N)nc3sc(C(=O)c4ccc(C)cc4)c(N)c23)cc1 | i | i
O=C(CN1C(=O)C(c2ccccc2)=NC12CCCCC2)Nc1ccc(F)c(F)c1 | 100.0 | i
SMILES | mHTT-CaM PPI inh | Pf apPOL inh
CC(=O)N1c2ccc(S(=O)(=O)N3CCN(c4ccccn4)CC3)cc2CC1C (configuration not stated) | i | i
CC1CCN(c2ncc3c(n2)CCN(Cc2ccc(Br)cc2)C3)CC1 | 54 | i
Clc1nc(NCCN2CCOCC2)nc(NCc2ccccc2)n1 | i | i
CN(Cc1ccccc1)C(=O)c1cc2c(n1C)CCN(Cc1cccc(F)c1)C2 | 58.9 | i
O=C(Nc1ccccc1C(=O)Nc1ccccc1C(=O)O)c1ccccc1 | 80.5 | i
COc1ccc(-c2cc3n(n2)CCCN(Cc2ccccc2C)C3)cc1OC | 73 | i
CCN(c1cccc(C)c1)S(=O)(=O)c1ccc2c(c1)CC(C)N2C(C)=O (configuration not stated) | i | i
O=C(Cc1ccccc1F)N1CCc2[nH]cnc2C1c1ccccc1 (configuration not stated) | i | i
CC(C)N1CCC2(CC1)N=C(c1ccccc1O)CC(c1ccccc1O)N2 (configuration not stated) | i | i
O=Cc1cc(-c2ccccc2)oc1Cl | i | i
COc1ccc(C2C=C(c3ccc(Br)cc3)Nc3ncnn32)cc1OC (configuration not stated) | i | i
C#CCOc1ccc(C2CC(=O)Nc3c2c(C)nn3-c2nc3ccccc3s2)cc1 (configuration not stated) | i | i
O=CNC1CCCc2c1[nH]c1ccc(Br)cc21 (configuration not stated) | i | i
Cc1cc(C)cc(NC(=O)C2CCCN(C(=O)c3ccccc3F)C2)c1 (configuration not stated) | 97 | i
Cc1cc(NS(=O)(=O)c2ccc(NC(=O)C3CC3)cc2)nc(C)n1 | i | i
CS(=O)(=O)N1CC(C(=O)Nc2ccc3c(c2)OCCO3)C2(CCCCC2)C1 (configuration not stated) | i | i
CCCc1nc2cccnc2n1C1CCN(C(=O)CCc2ccc(OC)cc2)C1 (configuration not stated) | i | i
O=c1[nH]nc2c3c(cccc13)-c1ccccc1-2 | i | i
CC(=O)Nc1ccc(NC2=C(N3CCCCC3)C(=O)c3ccccc3C2=O)cc1 | i | i
CC(C)Cc1ccc(C(C)C(=O)NNC(=O)c2ccccc2Cl)cc1 (configuration not stated) | nt | i
COc1ccc(OC)c(CNC(=O)Cc2nnc(-c3cccs3)o2)c1 | i | i
COc1ccc(/C=C2\C(=O)Nc3ccc(Br)cc32)c(OC)c1OC | 100.0 | i
c1ccc(CNc2nc(-c3ccccn3)cs2)cc1 | 100.2 | i
CCCNC(=O)N1CCC2(CC1)c1cccn1-c1ccc(C)cc1N2CC | 100 | i
CCC(=O)N1CCc2sc(S(=O)(=O)Nc3ccccc3)cc2C1 | i | i
SMILES | mHTT-CaM PPI inh | Pf apPOL inh
CCCC(=O)NC(/C=C/c1ccccc1)c1cc([N+](=O)[O-])c2cccnc2c1O (configuration not stated) | i | i
O=C(c1cccc(OCC2CCCN(C(=O)c3cc(F)ccc3F)C2)c1)N1CCCCC1 (configuration not stated) | i | i
Cc1ccc(C(=O)Nc2nnc3ccccn23)s1 | 91.3 | i
N#Cc1cccc(C(=O)Cc2cccc(Oc3ccccc3)c2)c1 | nt | 56
NS(=O)(=O)c1cc2c(cc1Cl)NCNS2(=O)=O | i | i
O=C(O)c1ccc([N+](=O)[O-])c2c1NC(c1ccc([N+](=O)[O-])cc1)C1CC=CC21 (configuration not stated) | i | i
CCCOc1ccc(N2C(=O)CC(N3CCN(c4ccc([N+](=O)[O-])cc4)CC3)C2=O)cc1 (configuration not stated) | i | i
O=C1OC(C=Cc2ccccc2)=NC1=Cc1ccccc1Cl | nt | i
COc1ccc(Br)cc1CN1CCc2ccccc2C1 | i | i
COc1ccc(-n2nc(C(=O)N3CCCC3)c3ccccc3c2=O)c(OC)c1 | i | i
COc1cc(OC)c2ccc(=O)oc2c1C(CC(=O)N1CCN(c2ccccc2)CC1)c1ccc2c(c1)OCO2 (configuration not stated) | 70 | i
COc1ccccc1C(=O)N1CCN(C2=NN=C(c3ccccc3)CS2)CC1 | 78.9 | i
CCSc1ccsc1C1C(C#N)=C(N)N(c2ccccc2)C2=C1C(=O)CCC2 (configuration not stated) | i | i
COc1ccc(-c2csc(Nc3ccc(C(=O)O)cc3)n2)cc1 | i | i
O=C(NC1CC1)c1ccc(OCC2CCN(C(=O)c3ccccc3C(F)(F)F)CC2)cc1 | i | i
O=C(Cc1ccccc1F)N1CCC(Nc2cccn3ncnc23)CC1 | i | i

Bioassay records as filed in PubChem.
